Read-out in test [1]: Monokine induced gamma interferon (MIG), CXCL9 (gene 4283)
Put plainly: BSK_hDFCGF_MIG: BioMAP Diversity Plus: hDFCGF Assay for Monokine induced gamma interferon (MIG) Biomarker Activity (AID 2283063). Particulars: primary human foreskin fibroblasts; actives raise or lower the signal. In a few lines:
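ELISA read-out of MIG from primary human dermal fibroblasts 24 h post-dosing. Gain or loss of signal fitted bidirectionally, DMSO as baseline.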

Read-out in test [2]: Matrix Metallopeptidase 1 (MMP1), MMP1 (gene 4312)
Put plainly: BSK_hDFCGF_MMP1: BioMAP Diversity Plus: hDFCGF Assay for Matrix Metallopeptidase 1 (MMP1) Biomarker Activity (AID 2283064). Particulars: primary human foreskin fibroblasts; actives raise or lower the signal. In a few lines: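 Primary human foreskin fibroblasts in the hDFCGF system were dosed with test chemical, and MMP1 was measured by ELISA 24 h later. Values come from bidirectional curve fitting against the DMSO baseline.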

Read-out in test [3]: Vascular cell adhesion molecule 1 (VCAM1), VCAM1 (gene 7412)
Put plainly: BSK_hDFCGF_VCAM1: BioMAP Diversity Plus: hDFCGF Assay for Vascular cell adhesion molecule 1 (VCAM1) Biomarker Activity (AID 2283065).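 As to AC50: VCAM-1 protein level quantified by ELISA after 24 h chemical exposure.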 Particulars: primary human foreskin fibroblasts; actives raise or lower the signal. In a few lines: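 Primary human foreskin fibroblasts (hDFCGF system) were dosed with chemical and VCAM-1 was measured by ELISA 24 h later. Bidirectional curve fitting used DMSO as negative control and activity baseline.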

Read-out in test [4]: Plasminogen activator inhibitor-1 (PAI1), SERPINE1 (gene 5054)
Put plainly: BSK_hDFCGF_PAI1: BioMAP Diversity Plus: hDFCGF Assay for Plasminogen activator inhibitor-1 (PAI1) Biomarker Activity (AID 2283066). The settings on record: primary human foreskin fibroblasts; actives raise or lower the signal. In a few lines: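 Human foreskin fibroblast primary cells, 24 h chemical exposure; PAI-1 measured by ELISA. Bidirectional fitting relative to DMSO; parallel cultures stained with SRB for total protein to flag overt cytotoxicity.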

Read-out in test [5]: Intercellular Adhesion Molecule 1 (ICAM1), ICAM1 (gene 3383)
Put plainly: BSK_KF3CT_ICAM1: BioMAP Diversity Plus: KF3CT Assay for Intercellular Adhesion Molecule 1 (ICAM1) Biomarker Activity (AID 2283067). Particulars: primary human keratinocytes with fibroblasts; actives raise or lower the signal. In a few lines: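 Human keratinocyte plus foreskin fibroblast primary co-culture was exposed to chemical for 24 h. ICAM-1 was then quantified by ELISA, and the data were fit bidirectionally against DMSO as the negative control and baseline.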

Read-out in test [6]: Interferon-gamma inducible Protein 10 (IP10), CXCL10 (gene 3627)
In words: BSK_KF3CT_IP10: BioMAP Diversity Plus: KF3CT Assay for Interferon-gamma inducible Protein 10 (IP10) Biomarker Activity (AID 2283068). The settings on record: primary human keratinocytes with fibroblasts; actives raise or lower the signal. In a few lines:
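In a primary skin co-culture of keratinocytes and fibroblasts, IP-10 is quantified by ELISA at 24 h after dosing. SRB staining of parallel wells monitors overt toxicity. Curves are fitted both directions against DMSO.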

The nature of test [7]: BSK_KF3CT_SRB: Viability Assessment in the BioMAP Diversity Plus: KF3CT Assay (AID 2283069).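 Also: total protein by sulforhodamine B staining as a cytotoxicity measure; read 24 h after compound addition.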 The settings on record: primary human keratinocytes with fibroblasts. In a few lines: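 Human primary keratinocyte plus foreskin fibroblast co-culture exposed to chemicals for 24 h. Total protein measured by 0.1% sulforhodamine B staining after 10% TCA fixation, read at 560 nm; bidirectional fitting versus DMSO baseline.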

Read-out in test [8]: Interleukin-1 alpha (IL1a), IL1A (gene 3552)
In words: BSK_KF3CT_IL1a: BioMAP Diversity Plus: KF3CT Assay for Interleukin-1 alpha (IL1a) Biomarker Activity (AID 2283070). The settings on record: primary human keratinocytes with fibroblasts; actives raise or lower the signal. In a few lines: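 Human keratinocyte plus foreskin fibroblast primary co-culture, sampled 24 h after chemical dosing. IL-1a measured by ELISA; responses fitted bidirectionally against DMSO baseline (negative control), so gain or loss of signal both count.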

Read-out in test [9]: TIMP metallopeptidase inhibitor 2 (TIMP2), TIMP2 (gene 7077)
Put plainly: BSK_KF3CT_TIMP2: BioMAP Diversity Plus: KF3CT Assay for TIMP metallopeptidase inhibitor 2 (TIMP2) Biomarker Activity (AID 2283071). Particulars: primary human keratinocytes with fibroblasts; actives raise or lower the signal. In a few lines:
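Co-culture of human primary keratinocytes and foreskin fibroblasts, measured 24 h after chemical dosing. TIMP-2 quantified by ELISA and fitted in both directions relative to DMSO. Cytotoxicity checked in parallel cultures by SRB total-protein staining.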

Read-out in test [10]: Transforming growth factor beta 1 (TGFb1), TGFB1 (gene 7040)
In words: BSK_KF3CT_TGFb1: BioMAP Diversity Plus: KF3CT Assay for Transforming growth factor beta 1 (TGFb1) Biomarker Activity (AID 2283072). The settings on record: primary human keratinocytes with fibroblasts; actives raise or lower the signal. In a few lines: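 Human keratinocyte/foreskin fibroblast co-culture; TGF-b1 measured by ELISA 24 h after dosing, fitted bidirectionally versus DMSO. Cytotoxicity checked in parallel cultures by total protein (SRB staining, 560 nm).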

Read-out in test [11]: C-C motif chemokine 2 (Homo sapiens) (UniProt P13500)
In words: BSK_KF3CT_MCP1: BioMAP Diversity Plus: KF3CT Assay for Monocyte Chemoattractant Protein 1 (MCP1/CCL2) Biomarker Activity (AID 2283073). Particulars: primary human keratinocytes with fibroblasts; actives raise or lower the signal. In a few lines:
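Human keratinocyte plus foreskin fibroblast primary co-culture exposed to chemical for 24 h. MCP-1 levels measured by ELISA. Bidirectional curve fitting relative to DMSO negative control as baseline.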

Read-out in test [12]: Matrix Metallopeptidase 9 (MMP9), MMP9 (gene 4318)
In words: BSK_KF3CT_MMP9: BioMAP Diversity Plus: KF3CT Assay for Matrix Metallopeptidase 9 (MMP9) Biomarker Activity (AID 2283074).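 As to AC50: MMP9 protein level quantified by ELISA in the co-culture.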 The settings on record: primary human keratinocytes with fibroblasts; actives raise or lower the signal. In a few lines: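 Keratinocyte plus foreskin fibroblast human primary skin co-culture was dosed with chemical and MMP-9 was quantified by ELISA 24 h later. Bidirectional curve fitting used DMSO as negative control and activity baseline.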

Read-out in test [13]: urokinase plasminogen activator (uPA), PLAU (gene 5328)
Put plainly: BSK_KF3CT_uPA: BioMAP Diversity Plus: KF3CT Assay for urokinase plasminogen activator (uPA) Biomarker Activity (AID 2283075). Particulars: primary human keratinocytes with fibroblasts; actives raise or lower the signal. In a few lines:
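Human keratinocyte plus foreskin fibroblast primary co-culture exposed to chemical for 24 h. uPA levels were quantified by ELISA, and activity was fitted bidirectionally against a DMSO negative-control baseline.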

Read-out in a further test: CD40, CD40 (gene 958)
Put plainly: BSK_LPS_CD40: BioMAP Diversity Plus: LPS Assay for CD40 Biomarker Activity (AID 2283076). Particulars: primary human HUVEC with PBMC; actives raise or lower the signal. In a few lines: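 Primary human umbilical vein endothelial cells co-cultured with peripheral blood mononuclear cells, LPS-stimulated, were dosed with chemical and read 24 h later. CD40 levels were measured by ELISA and fitted bidirectionally against DMSO as negative control and baseline.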

Read-out in test [14]: Interleukin-8 (IL8), CXCL8 (gene 3576)
Put plainly: BSK_LPS_IL8: BioMAP Diversity Plus: LPS Assay for Interleukin-8 (IL8) Biomarker Activity (AID 2283078). The settings on record: primary human HUVEC with PBMC; actives raise or lower the signal. In a few lines: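 Human umbilical vein endothelial cells co-cultured with PBMC were stimulated with LPS; IL-8 levels were measured by ELISA 24 h after chemical dosing. Activity was fitted bidirectionally against DMSO as negative control and baseline.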

Test [15] is described as follows: BSK_LPS_SRB: Viability Assessment in the BioMAP Diversity Plus: LPS Assay (AID 2283079).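 Also: total protein by sulforhodamine B absorbance as a cytotoxicity measure; measured one day after compound addition.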 The settings on record: primary human HUVEC with PBMC. In a few lines: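 Human umbilical vein endothelial cells co-cultured with PBMC (LPS system) were dosed for 24 h. Total protein was stained with 0.1% sulforhodamine B after 10% TCA fixation, read at 560 nm, and fitted bidirectionally against DMSO baseline.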

Read-out in test [16]: Interleukin-1 alpha (IL1a), IL1A (gene 3552)
Put plainly: BSK_LPS_IL1a: BioMAP Diversity Plus: LPS Assay for Interleukin-1 alpha (IL1a) Biomarker Activity (AID 2283080). The settings on record: primary human HUVEC with PBMC; actives raise or lower the signal. In a few lines: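 Human umbilical vein endothelial cells co-cultured with peripheral blood mononuclear cells were LPS-stimulated and exposed to test chemicals for 24 h. IL-1 alpha was quantified by ELISA, with bidirectional curve fitting against DMSO as the negative control and baseline.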

Read-out in test [17]: Monocyte Chemoattractant Protein-1 (MCP1), CCL2 (gene 6347)
Put plainly: BSK_LPS_MCP1: BioMAP Diversity Plus: LPS Assay for Monocyte Chemoattractant Protein-1 (MCP1) Biomarker Activity (AID 2283081).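 As to AC50: secreted MCP-1 protein quantified by ELISA in culture supernatant.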 The settings on record: primary human HUVEC with PBMC; actives raise or lower the signal. In a few lines: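 HUVEC plus PBMC co-culture (human primary cells, LPS system) exposed to test chemical for 24 h; MCP-1 measured by ELISA. Bidirectional curve fitting against DMSO baseline; parallel SRB total-protein staining flags overt cytotoxicity.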

Test [18] can be described thus: BSK_LPS_PGE2: BioMAP Diversity Plus: LPS Assay for Prostaglandin E2 (PGE2) Biomarker Activity (AID 2283082).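 As to AC50: secreted prostaglandin E2 measured by ELISA in LPS-stimulated co-culture.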 The settings on record: primary human HUVEC with PBMC; actives raise or lower the signal. In a few lines:
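HUVEC plus human PBMC co-culture stimulated with LPS; secreted PGE2 quantified by ELISA 24 h after chemical dosing. Activity fitted bidirectionally against DMSO baseline; parallel SRB staining (0.1% SRB after 10% TCA fixation, 560 nm) flags overt cytotoxicity.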

Read-out in test [19]: E-selectin (Homo sapiens) (UniProt P16581)
Put plainly: BSK_LPS_Eselectin: BioMAP Diversity Plus: LPS Assay for Eselectin Biomarker Activity (AID 2283077). The settings on record: primary human HUVEC with PBMC; actives raise or lower the signal. In a few lines: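 Human umbilical vein endothelial cells co-cultured with peripheral blood mononuclear cells under LPS stimulation; E-selectin measured by ELISA 24 h after chemical dosing. Activity fitted bidirectionally against DMSO as negative control and baseline.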

Activity calls are given as the source filed them. The calls were made as follows: active = hit-call score of the fitted dose curve at least 0.9, where 1 is the maximum; inactive = score below 0.9.

Chain of E-selectin (Homo sapiens) (P16581 whole entry, looked up): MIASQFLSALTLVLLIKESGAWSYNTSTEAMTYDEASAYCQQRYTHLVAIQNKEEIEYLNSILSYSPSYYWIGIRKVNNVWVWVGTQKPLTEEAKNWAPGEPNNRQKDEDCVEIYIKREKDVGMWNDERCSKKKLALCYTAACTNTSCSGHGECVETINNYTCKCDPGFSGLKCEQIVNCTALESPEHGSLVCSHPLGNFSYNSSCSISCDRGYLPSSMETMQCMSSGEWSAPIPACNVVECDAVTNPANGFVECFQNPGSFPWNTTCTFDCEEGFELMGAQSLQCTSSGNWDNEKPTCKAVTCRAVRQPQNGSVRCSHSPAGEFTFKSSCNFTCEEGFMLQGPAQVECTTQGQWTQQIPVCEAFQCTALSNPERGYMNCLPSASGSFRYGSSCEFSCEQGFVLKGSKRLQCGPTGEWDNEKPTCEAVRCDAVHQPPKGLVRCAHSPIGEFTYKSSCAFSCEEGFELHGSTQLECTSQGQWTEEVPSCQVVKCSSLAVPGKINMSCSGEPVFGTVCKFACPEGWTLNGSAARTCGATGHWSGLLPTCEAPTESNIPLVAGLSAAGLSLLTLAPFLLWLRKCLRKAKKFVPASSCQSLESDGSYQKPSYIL

In general, AC50 refers to the midpoint of the concentration-response curve, whichever way the signal moves. Turning to `CCOc1cccc(-n2cc(C(=O)N3CCN(c4cc(C(=O)O)c5ccccc5c4)CC3)nc2-c2ccc(C)cc2)c1`, the AC50 in test [1] was 26.3 µM (active); in [2], 16.5 µM (active); in test [3], 12.9 µM (active); in [4], 6.1 µM (active); in test [5], 30.5 µM (active); in test [6], 29.2 µM (active). Moreover, the AC50 was 21.3 µM (active) in test [7]; 30.1 µM (active) in test [8]; 14.7 µM (active) in test [9]; 14.4 µM (active) in test [10]; 19.2 µM (active) in test [11]; 19.7 µM (active) in test [12]. In addition, the AC50 was 31.2 µM (active) in [13]; 14.2 µM (active) with CD40, CD40 (gene 958); 27.2 µM (active) in test [14]; 13.7 µM (active) in test [15]; 19.2 µM (active) in test [16]; 30.7 µM (active) in test [17]. For the same compound, the AC50 in test [18] was 29.4 µM (active).
`Cc1c(-c2cccnc2)c2ccccc2n1CCCCC(=O)O`: the result in test [1], in [2], in test [3], in [4], in [5] and in test [6] was inactive. For the same compound, the outcome in test [7], in [8], in test [9], in [10], in test [11] and in [12] was inactive. The outcome was “inactive” in test [13]; “inactive” with CD40, CD40 (gene 958); “inactive” in test [14]; “inactive” in [15]; “inactive” in test [16]; “inactive” in test [17]. Besides, the AC50 in [18] is 1.14 µM (active).
For the compound `CCOCCOCCOCCO`, the result in test [1], in [2], in [3], in [4], in test [5] and in [6] was inactive. For the same compound, the result in [7], in [8], in [9], in test [10], in test [11] and in test [12] was inactive. The outcome in test [13] is “inactive”; with CD40, CD40 (gene 958), “inactive”; in test [19], “inactive”; in test [14], “inactive”; in test [15] it was “inactive”; in test [16] it was “inactive”. Further, the result in [17] and in test [18] was inactive.
As for `CC(C)=CCC/C(C)=C/CO`, the outcome in test [1], in [2], in test [3], in test [5], in test [6] and in [7] was inactive. The outcome in test [9] was “inactive”; in test [10] it was “inactive”; in test [11], “inactive”; in test [12], “inactive”; in test [13], “inactive”; in the test with CD40, CD40 (gene 958), “inactive”. Besides, the result in test [19], in [14], in test [15], in test [16] and in test [18] was inactive.
For the compound `O=c1[nH]c2ccc(S(=O)CCN3CCC(Cc4ccc(F)cc4)CC3)cc2o1` (stereo not given), the outcome in test [1], in [3], in [4], in test [5], in test [6] and in test [7] was inactive. Moreover, the result in [8], in test [9], in test [10], in test [11], in test [12] and in test [13] was inactive. The outcome with CD40, CD40 (gene 958) is “inactive”; in test [19] it was “inactive”; in test [14], “inactive”; in [15] it was “inactive”; in [16], “inactive”; in test [17] it was “inactive”. Moreover, the result in test [18] was inactive.
Consider `O=C1CCC(N2C(=O)c3ccccc3C2=O)C(=O)N1` (stereo not given), for which the outcome in test [1], in test [2], in test [3], in test [5], in [6] and in [7] was inactive. Moreover, the outcome was “inactive” in [9]; “inactive” in test [10]; “inactive” in test [11]; “inactive” in test [12]; “inactive” in [13]; “inactive” with CD40, CD40 (gene 958). Also, the outcome in [14], in [15], in test [16] and in [18] was inactive.

The record behind these values is PubChem BioAssay (EPA / NIEHS).
